Shown are actives, neighbours in structure and some others; about 6.2% of the full set was active somewhere.
VP16 counter = inhibits Gal4-VP16 luciferase reporter, ROR gamma counter-screen; Drosophila S2 Gal4-VP16 UAS-luciferase, luminescence, 20 h; Potency, µM (doses to about 53.6 µM), for inactives: at the highest dose activity, negative = inhibition, usual class: inhibitors; 3.5% of 310,000 active; AID 2546;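 also: Gal4-VP16 expression switched on by copper sulfate through the metallothionein promoter; nearly all actives have a fitted effect of over 50% in size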
RORgamma inh = blocks mouse ROR gamma transcriptional activity; P51450; Drosophila S2 Gal4-RORgamma UAS-luciferase reporter, 20 h; Potency, µM (highest dose often 53.6 µM), inactives show at the top dose activity change, negative = inhibition, usual class: inhibitors; 5.4% of 310,000 active; also: nearly all actives have a fitted effect of over 60% in size
Target sequence (P51450 whole entry, looked up, the tested form may be a part): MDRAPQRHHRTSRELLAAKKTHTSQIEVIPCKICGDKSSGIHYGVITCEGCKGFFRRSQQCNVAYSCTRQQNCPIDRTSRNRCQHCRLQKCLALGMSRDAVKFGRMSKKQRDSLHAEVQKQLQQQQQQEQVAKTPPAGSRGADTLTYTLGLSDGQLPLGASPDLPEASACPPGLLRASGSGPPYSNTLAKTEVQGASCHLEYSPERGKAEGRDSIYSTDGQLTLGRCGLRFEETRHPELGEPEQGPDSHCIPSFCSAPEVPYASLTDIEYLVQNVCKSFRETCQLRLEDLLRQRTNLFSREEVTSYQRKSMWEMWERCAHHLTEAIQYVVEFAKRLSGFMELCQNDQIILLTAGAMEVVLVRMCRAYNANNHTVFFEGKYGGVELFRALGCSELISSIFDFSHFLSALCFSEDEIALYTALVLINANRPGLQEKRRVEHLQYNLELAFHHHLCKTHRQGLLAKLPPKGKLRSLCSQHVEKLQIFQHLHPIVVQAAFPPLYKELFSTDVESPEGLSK
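Drosophila S2 cells stably expressing Gal4-DBD/mouse RORγ fusion under metallothionein promoter plus UAS-luciferase; compound 1 h, then 700 uM CuSO4 induction for 20 h at ambient temperature; inhibition read as reduced luminescence.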
Luc counter = counter-screen: inhibitors of Kinase-Glo firefly luciferase; Potency, µM (titrated, usually from 38.3 µM), inactives show at the highest dose activity change, negative = inhibition, actives largely listed as inhibitors; 0.28% of 200,000 active; Kinase-Glo luciferase, ATP luminescence, 8 min; Q27757; also: nearly all actives have a fitted effect of over 60% in size
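Compound is pinned into ATP-containing buffer (10 uM ATP, imidazole pH 7.2, 7 mM MgCl2). Kinase-Glo luciferase reagent is then added. Light output is recorded following an 8-min room-temperature incubation.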
Starred values were filed as active, the others as inactive; ? = inconclusive; · = no result given; [ ] = dose if it differs, or a comment. Calls follow the shape of the dose curve; as a rule, active = well fitted curve in the direction sought with a large enough effect; inconclusive = small, poorly fitted or top-dose-only effect, or another doubt; inactive = no such curve, though single readings can be large; an effect the other way counts as inactive or inconclusive. % is scaled to controls: 0 for no effect and ±100 for the full control effect; potency is read from the fitted curve at half-maximal effect.

SMILES	VP16 counter	RORgamma inh	Luc counter
Cc1ccc(C)c(Nc2nc3ccc(C)cc3n3cnnc23)c1	-4%	-17%	·
O=C(CCNc1ccc(F)c(Cl)c1)c1ccco1	?	?	-1%
COc1ccc(C(=O)NC(=S)Nc2ccc(N3CCN(C(C)=O)CC3)cc2)cc1[N+](=O)[O-]	18µM*	?	·
Cc1cccc(N2CN(Cc3cccnc3)CNC2=S)c1C	-7%	-21%	1%
Cc1cnc(CNc2cc(-c3cccc(NS(C)(=O)=O)c3)ncn2)cn1	3%	32%	·
O=C(COc1cccc2cccnc12)N1CCc2ccccc2C1	9%	18%	-7%
O=C(NNc1nc2ccccc2s1)Nc1ccccc1	-27%	?	0%
COc1ccc(NC(=O)C(CC(=O)O)C(C)c2ccccc2)cc1 (stereo unspecified)	-3%	19%	9%
Cc1ccc(N2C(=O)c3ccccc3C2=O)cc1C	-9%	?	-3%
C[C@@]12C[C@H](O)C3[C@H](CCC4=CC(=O)CC[C@]43C)[C@H]1CC[C@@H]2c1csc(-c2ccccc2)n1 (stereo partly specified)	·	·	-4%[7.66 µM]
Cc1ccc(C)c(OCCCC(=O)O)c1	0%	-4%	8%
CCOc1ccc(NC(=S)N2CCCC2)cc1	-6%	-16%	·
C/C(CC(=O)Nc1ccc(Cl)c(Cl)c1)=N\NC(=O)C(=O)N1CCCCC1	1%	-5%	-3%
O=C1C2C3C=CC(CNS(=O)(=O)c4ccccc4[N+](=O)[O-])(O3)C2C(=O)N1c1ccccc1 (stereo unspecified)	11µM*	?	2%
CC(=O)c1sc2nc(CSc3nnnn3-c3ccccc3)[nH]c(=O)c2c1C	-13%	?	-3%
O=C(COC(=O)C1CCN(S(=O)(=O)c2cccs2)CC1)NCc1ccccc1	2%	-1%	0%
Cc1ccc(C)c(N2CCN(CCCNC(=O)Cn3cc4c(n3)CCCCC4)CC2)c1	20µM*	13µM*	2%
S=C(Nc1ccc(Cl)cc1Cl)NC1CCCCC1	0.89µM*	?	-3%
CCC(C)C(NC(=O)OC(C)(C)C)C(=O)NC1COC2CC(n3ccc(NC(C)=O)nc3=O)OC12 (stereo unspecified)	-3%	-14%	·
Cc1cccc(-n2c(C)n[nH]c2=S)c1	-10%	11µM*	-1%
COc1ccc(C(=O)N(C)C2CCN(C)CC2)cc1S(=O)(=O)Nc1cc(Cl)ccc1Cl	-13%	-6%	·
CC1=C(C)C[C@@]23CCCN2C(=O)CCC[C@H]3C1	-5%[96.6 µM]	-24%[96.6 µM]	2%[39.9 µM]
BrC(=C\c1ccccc1)/C=N/Nc1nc2ccccc2[nH]1	5µM*	3.2µM*	-1%
Cc1ccc(S(=O)(=O)O[C@H]2CC(C(C)(C)C)CC[C@@H]2c2ccccc2)cc1 (stereo partly specified)	·	·	-5%[7.66 µM]
CC(C)NC(=O)C12CC3CC(C1)CC(n1cnc(Cl)n1)(C3)C2	-2%	13%	-3%
SMILES	VP16 counter	RORgamma inh	Luc counter
Cc1ccc(NC2=C/C(=N\S(=O)(=O)c3cccs3)c3ccccc3C2=O)c(C)c1	?	?	-14%
C[C@@]12C(=O)OC(=O)[C@@]1(C)C1CCC2O1	5µM*	14µM*	-4%
Cc1cc(/C=C2\SC(=S)NC2=O)c(C)n1-c1ccc(O)cc1	-21%	21%	·
COc1cc2c(cc1OC)C(=S)NC(C)(C)C2	?	20µM*	-4%
CC1CN(c2ccc(Cl)nn2)CC(C)O1 (stereo unspecified)	-10%	?	1%
COc1cccc(-c2nc(Oc3cc(C)cc(C)c3)c3ccccc3n2)c1O	-12%	-3%	1%
Cn1/c(=N/NC(=O)c2cccc(OC(F)F)c2)sc2ccccc21	14µM*	10µM*	-1%
CC(C)(C)C(=O)Nc1sc2c(c1C#N)CCC2	-2%	3%	-2%
CC(Oc1ccc(Cl)cc1Cl)C(=O)NN=C1CCN(C)CC1 (stereo unspecified)	10µM*	7.1µM*	2%
O=C(NC(=S)Nc1ccccc1Br)C1CCC1	5µM*	3.2µM*	·
O=C(NC(=S)Nc1nc(-c2ccc(Br)cc2)cs1)c1cccnc1	?	1.1µM*	-1%
COc1ccc(S(=O)(=O)n2nc(-c3cc(OC)c(OC)c(OC)c3)cc2N)cc1OC	6%	?	3%
CCCN1C(=O)/C(=C/c2ccc(OCC(=O)OCC)cc2)NC1=S	-23%	?	1%
CC(C)(C)OC(=O)N/N=C/c1cc(N=Nc2ccccc2)ccc1O	5.6µM*	4µM*	0%
Cc1nc(S/C(=C/c2ccc(-c3cc(Cl)ccc3C)o2)C(=O)O)n[nH]1	3%	24%	·
CCC(C)O (stereo unspecified)	11%	5%	·
COc1cccc(-c2nc3ccccc3c(=O)o2)c1	-2%	-6%	-21%
COc1ccc(-c2nc(C)c(C(C)=O)n2O)cc1[N+](=O)[O-]	-19%	-19%	?
Cc1nc(/C=C/c2ccccc2)cc(/C=C/c2ccccc2)n1	?	23%	17%
Fc1ccc(NC(=S)N2CCN(c3ncccn3)CC2)cc1	17%	?	-2%
O=C(C1CCCCC1)N(Cc1nc2sc3c(c2c(=O)[nH]1)CCCC3)Cc1cccs1	?	11µM*	1%
CC(=O)c1coc2ccc(OCC(=O)O)cc12	-5%	-6%	0%
Cc1noc(C)c1COc1ccc(C(=O)OCc2nnc(-c3ccc(Cl)cc3)o2)cc1	7%	9%	·
CC(C)Cc1nnc(NC(=O)CN2C(=O)c3ccccc3C2=O)s1	7%	-16%	1%
O=C(COC(=O)c1cc(=O)[nH]c2ccccc12)c1cccs1	17%	-1%	-4%
SMILES	VP16 counter	RORgamma inh	Luc counter
COc1ccc(CSCC(=O)N/N=C/c2ccccc2O)cc1	3.2µM*	0.71µM*	5%
CCn1cc(C(=O)NCCCO)c(=O)c2cc(F)c(N3CCN(C)CC3)cc21	5%	-12%	·
C=CCNC(=S)NNC(=O)CCC(O)COCCC(C)C (stereo unspecified)	3%	-37%	-2%
CCN(CC)CCCN(C(=O)c1ccc(F)cc1)c1nc(-c2ccc(OC)cc2)cs1	-3%	-21%	·
C/C(=N\NC(=O)C(C)Oc1ccc([N+](=O)[O-])cc1)c1ccccn1 (stereo unspecified)	2.2µM*	1.1µM*	-3%
COc1ccc(Oc2ncc3nc(-c4cn(C)c5ccccc45)c(=O)n(C)c3n2)cc1	-10%	3%	·
COc1ccc(CNC(=S)Nc2ccc(Br)cc2)cc1	11µM*	10µM*	·

Bioassay records deposited in PubChem by National Center for Advancing Translational Sciences (NCATS).
